OTUD3 block = inhibitors of human OTUD3 deubiquitinase; OTU domain-containing protein 3 (Homo sapiens), Q5T2D3; purified OTUD3, Ub-rhodamine fluorescence, 2 h; inhibition, % at 25 µM; 0.7% of 47,000 active
Target sequence (Q5T2D3 whole entry, looked up, the tested form may be a part): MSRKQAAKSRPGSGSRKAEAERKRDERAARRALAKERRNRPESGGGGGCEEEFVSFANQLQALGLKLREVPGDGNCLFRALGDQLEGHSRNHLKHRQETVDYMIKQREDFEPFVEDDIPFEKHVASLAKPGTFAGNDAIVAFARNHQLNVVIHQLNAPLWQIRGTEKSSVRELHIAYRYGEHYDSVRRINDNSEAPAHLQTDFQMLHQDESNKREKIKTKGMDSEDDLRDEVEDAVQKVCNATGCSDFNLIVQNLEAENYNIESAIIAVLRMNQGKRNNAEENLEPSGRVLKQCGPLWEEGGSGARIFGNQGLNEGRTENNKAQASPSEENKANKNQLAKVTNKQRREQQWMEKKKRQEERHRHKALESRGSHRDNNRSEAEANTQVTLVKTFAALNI
USP30 block = inhibitors of human USP30 deubiquitinase; Ubiquitin carboxyl-terminal hydrolase 30 (Homo sapiens), Q70CQ3; purified USP30, Ub-rhodamine cleavage fluorescence; inhibition, % at 25 µM; 5.3% of 47,000 active; AID 1645860, 2021
USP17 inh = inhibitors of human USP17 deubiquitinase; Ubiquitin carboxyl-terminal hydrolase 17-like protein 5 (Homo sapiens), A8MUK1; AID 1645855, 2021; inhibition, % at 50 µM; 6.5% of 47,000 active; purified USP17, Ub-rhodamine cleavage fluorescence, 3 h
USP28 block = inhibitors of human USP28 deubiquitinase; Ubiquitin carboxyl-terminal hydrolase 28 (Homo sapiens), Q96RU2; 3% of 47,000 active; inhibition, % at 25 µM; purified USP28, Ub-rhodamine cleavage fluorescence, 30 min
Active calls of the source: *; i = inactive; / = no result shown. Most compounds without a hit are left out; they make up all but 11% or so of the library. No stated cut-off is given here; in the data, active means inhibition above about 30%; inactive means the rest.

SMILES | OTUD3 block | USP30 block | USP17 inh | USP28 block
COc1ccc(-c2onc(C)c2C)cc1S(=O)(=O)NCc1ccccc1 | -3 | 1 | -40 | -3
CCN1C[C@H]2CCN(Cc3cccnc3)CC[C@H]2S1(=O)=O | -14 | -60 | -13 | -21
COc1cccc2cccc(O)c12 | 1 | -58 | 85* | 12
COCC1CN(C(=O)c2cccn2C)Cc2cn(CC3CC3)nc21 (stereo not drawn) | 12 | 17 | 12 | 1
O=S(=O)(c1ccc(-c2noc(COc3ccccc3)n2)cc1)N1CCOCC1 | -12 | -8 | 14 | -19
O=C(NC1CCS(=O)(=O)C1)c1ccc(N2CCOc3ccc(Cl)cc32)s1 (stereo not drawn) | 1 | 1 | 40* | 6
Cc1cc(-c2nnc(C3CCC3)o2)c(C)n1CC(=O)Nc1ccccc1F | -4 | -50 | -11 | -13
COc1ccc(CN2C[C@H]3C[C@H](C(=O)NCC4CC4)[C@@H](C2)O3)cc1 | 8 | 5 | 0 | 12
COc1ccc(-c2nc3c(s2)CN(C(=O)C2CC2)CC3)cc1OC | 0 | -5 | -3 | -13
CCc1ccc(Nc2cc(C(=O)NCCCOC(C)C)c3ccccc3n2)cc1 | 12 | -34 | 69* | 5
CCn1c(SCC(=O)Nc2ccc(C)cc2)nnc1-c1cnccn1 | 3 | -12 | -1 | -1
Cc1ccc2nc(CCc3ccc(NS(=O)(=O)c4cccc(Cl)c4C)cc3)[nH]c2c1 | -6 | 5 | 10 | 52*
O=C1COc2ccc(C(=O)Nc3cccc4ncccc34)cc2N1 | -6 | -126 | 37* | 15
CCn1nc(C)c(S(=O)(=O)N2CCN(C(=O)c3ccccc3)CC2)c1C | 7 | 10 | 6 | 2
Cc1ccc(Cl)cc1NC(=O)c1ccc(N(C)C)cc1 | -2 | 11 | 15 | -11
Cc1noc(-c2ccc(-n3cnc(C(=O)NCc4ccccc4)c3)nc2)n1 | 4 | 30* | 21 | 6
COc1cnc(CSc2ccccc2)cc1OCC(=O)Nc1ccc(F)cc1 | 14 | 43* | 29 | 9
O=C(NCc1nc(-c2ccc(S(=O)(=O)N3CCCC3)cc2)no1)c1ccco1 | 9 | -4 | 7 | 13
CC(C)(C)c1ccc(Oc2ncnc3oc(-c4ccccc4)cc23)cc1 | -15 | -110 | -24 | -25
COc1cccc(OC)c1C(=O)Nc1cccc(-c2ccc(N3CCN(C)CC3)nn2)c1 | 0 | -13 | 41* | 4
O=C(Cn1cccnc1=O)N1CCC[C@@]2(C[C@@H](Oc3ccccc3)CO2)C1 | -1 | -7 | 6 | -3
Cc1ccc(S(=O)(=O)N2CCC(C(=O)Nc3nnc(C)o3)CC2)c(C)c1 | 15 | 37* | -3 | 11
COc1ccccc1C(=O)N1CCN(C(=O)c2cc3ccccc3[nH]2)CC1 | -8 | 4 | -8 | -1
Cc1cc(=O)[nH]c(N2CCN(c3cccc(C(F)(F)F)c3)CC2)n1 | 10 | 19 | 5 | 3
CC(=O)CSc1nc2sc3c(c2c(=O)n1-c1ccccc1)CCCC3 | 16 | 30* | 16 | 7
SMILES | OTUD3 block | USP30 block | USP17 inh | USP28 block
CCCC(O)CCCCCCCc1cc(O)cc(O)c1C(=O)OC(CCC)CCCCCCCc1cc(O)cc(O)c1 (stereo not drawn) | 19 | 20 | 91* | 26
FC(F)(F)Oc1ccc(-c2cnc(NCc3ccc(Cl)cc3)nc2)cc1 | 23 | 34* | 25 | 20
Cc1ccc(NC(=O)c2cc(=O)c3ccccc3o2)cc1S(=O)(=O)N1CCOCC1 | 18 | 35* | 7 | 21
CCn1ccc2c(cc(C(=O)Nc3ccccc3F)n2C)c1=O | -2 | -6 | 0 | 74*
O=C(Nc1nc2ccsc2c(=O)s1)C1CCC1 | -1 | i | 5 | 5
Cc1ccccc1CNC(=O)c1c(O)c2cnn(Cc3ccccc3)c2[nH]c1=O | -18 | -76 | -21 | -17
CC1CCN(c2nc(F)c3c(c2F)S(=O)(=O)CCN3CC2CCCO2)CC1 (stereo not drawn) | -4 | -9 | -17 | -6
Cc1ccc(Cn2nnc(C(=O)N3CCCC3)c2-n2cccc2)cc1 | 6 | -31 | 9 | 13
COc1ccc(-c2nn3c(c2C)NC(=O)CC3C(=O)Nc2ccc3c(c2)OCO3)cc1 (stereo not drawn) | 5 | 38* | 8 | 26
O=C1NCc2ccccc2CC12CCCN(Cc1ccnc3ccccc13)C2 (stereo not drawn) | -7 | -18 | 8 | 6
O=C(c1ccc2ncccc2c1)N1CCCC(c2ccc3cn[nH]c3n2)C1 (stereo not drawn) | -159 | i | -164 | -212
CSc1cccc(NC(=O)CCc2nc3c(C)nn(-c4ccccc4)c3n(C)c2=O)c1 | 2 | -1 | 43* | -1
CO[C@H]1/C=C/C=C\C=C\C[C@@H](OC(=O)[C@H](C)NC(=O)C2CCCCC2)[C@H](C)[C@@H](O)/C(C)=C\CCC2=CC(=O)C=C(NC(=O)C1)C2=O | 1 | -14 | 46* | 4
CN(CCc1ccccc1)c1nccc(N2CCN(C(=O)c3nccc4ccccc34)CC2)n1 | -1 | 0 | 6 | 13
COc1ccccc1CCNC(=O)c1cccc(N2C(=O)CCS2(=O)=O)c1 | 14 | 13 | 4 | 20
O=[N+]([O-])c1ccc(NCC2COc3ccccc3O2)c(S(=O)(=O)N2CCCC2)c1 (stereo not drawn) | -27 | -102 | -78 | -22
CC(=O)c1ccc(NC(=O)/C(=C/c2ccco2)n2nnnc2-c2ccccc2)cc1 | 2 | -128 | 51* | 12
COc1cc2c(=O)n(CCC(=O)NCC3CCCO3)c(=O)n(CC(=O)Nc3cccc(Cl)c3)c2cc1OC (stereo not drawn) | 4 | 16 | 13 | 2
Cc1ccn(-c2ccc(NC(=O)c3ccccc3Sc3ccccc3C#N)cc2)n1 | 14 | 35* | 50* | 38*
CCc1nccn1-c1cccc(C2CCCN(C(=O)c3cnccn3)C2)n1 (stereo not drawn) | -4 | -11 | -9 | -15
COc1ccc(CN2CCC([C@@H]3C[C@H](C(F)(F)F)n4ncnc4N3)CC2)cc1OC | 13 | 10 | 1 | 3
CCc1ccc(C(C)NC(=O)C2CCN(c3ccc4nncn4n3)CC2)cc1 (stereo not drawn) | 14 | 9 | 7 | 54*
CCC1CCCCN1S(=O)(=O)c1ccc(C(=O)Nc2ccc(S(N)(=O)=O)cc2)cc1 (stereo not drawn) | 13 | 76* | 60* | 35*
Cc1cc(N2CC(C)OC2=O)nc(C2CCN(C(=O)OC(C)(C)C)CC2)n1 (stereo not drawn) | 8 | 35* | 12 | 14
O=C(Cc1cccc(Cl)c1)NCCN1CCC(O)(c2cccc(F)c2)CC1 | 5 | 34* | 7 | 17
O=C(C1CCN(c2nc3ccc(-c4cccnc4)nc3s2)CC1)N1CCCC1 | -2 | -2 | -2 | -4
